The results in this text go back to the antibiotic and cytotoxicity screens of Wong et al. (2023).

The whole screen tested about 39,000 compounds, of which about 3,300 (8.5%) were called active. The sample as a whole holds a higher share of actives than the screen did.

For the test, the system named is HepG2. The experiment in a line: cytotoxicity call (relative viability < 0.9). The note with it: 10 µM.
As to `C[C@H](CO)N1C[C@H](C)[C@H](CN(C)Cc2cccc(C(F)(F)F)c2)Oc2ncc(-c3ccc(F)cc3)cc2C1=O`, the cytotoxicity call is “inactive”.

Consider `C[C@H]1CN([C@@H](C)CO)C(=O)c2cccc(NC(=O)Nc3cccc4ccccc34)c2O[C@H]1CN(C)CC1CCCCC1`, for which the cytotoxicity call is “inactive”.

`C[C@H](CO)N1C[C@H](C)[C@@H](CN(C)Cc2ccc(Cl)c(Cl)c2)Oc2c(NS(=O)(=O)c3ccc(Cl)cc3)cccc2C1=O`: the cytotoxicity call was “inactive”.

In the case of `Cc1nc(-c2ccc(Cl)cc2)c(-c2ccccc2)s1`, the cytotoxicity call is “active”.

Consider `CC(C)NC(=O)Nc1ccc2c(c1)C(=O)N([C@H](C)CO)C[C@H](C)[C@@H](CN(C)Cc1ccc(C(=O)O)cc1)O2`, for which the cytotoxicity call is “inactive”.

As to `COc1ccc(S(=O)(=O)Nc2ccc3c(c2)C(=O)N([C@@H](C)CO)C[C@H](C)[C@@H](CN(C)Cc2ccc(Oc4ccccc4)cc2)O3)cc1`, the cytotoxicity call is “inactive”.

Turning to `O=P(O)(O)C(Cl)(Cl)P(=O)(O)O`, the cytotoxicity call is “active”.

Take `CN1CCN(C(=O)C[C@H]2CC[C@H]3[C@@H](COc4ccc(NC(=O)c5ccc(F)c(F)c5)cc4C(=O)N3C)O2)CC1`: the cytotoxicity call was “inactive”.

`CCCCCCCCCc1ccc(OCCOCCOCCOCCOCCOCCOCCOCCOCCO)cc1`: the cytotoxicity call is “active”.

In the case of `O=C1CN(S(=O)(=O)Cc2ccccc2)C[C@@H]2[C@H](c3ccc(C#Cc4ccc(F)cc4)cc3)[C@@H](CO)N12`, the cytotoxicity call is “inactive”.

With `C[C@@H]1CN([C@H](C)CO)C(=O)c2cc(NS(=O)(=O)c3ccc(F)cc3)ccc2O[C@H]1CN(C)Cc1ccc(Cl)c(Cl)c1`, the cytotoxicity call is “inactive”.

Turning to `CCc1c(C)[nH]c(N2CCOCC2)nc1=O`, the cytotoxicity call was “inactive”.

`CCS(=O)(=O)NCC[C@H]1CC[C@H](NC(=O)C2CCOCC2)[C@H](CO)O1`: the cytotoxicity call was “inactive”.

As for `CC(=O)Nc1ncc([N+](=O)[O-])s1`, the cytotoxicity call is “inactive”.

For the molecule `Cc1ccc(S(=O)(=O)N(C)C[C@H]2Oc3c(NS(=O)(=O)c4cccs4)cccc3C(=O)N([C@H](C)CO)C[C@@H]2C)cc1`, the cytotoxicity call is “inactive”.

In the case of `CCc1nc2ccc(C(=O)N3CCN(S(=O)(=O)CC)CC3)cn2c1N(CC)C(=O)CCC1CCCC1`, the cytotoxicity call is “inactive”.

On to `C[C@@H]1CCCCO[C@H](CN(C)CC2CCCCC2)[C@@H](C)CN([C@H](C)CO)C(=O)c2cc(NC(=O)Nc3ccccc3)ccc2O1`, for which the cytotoxicity call was “inactive”.

With `C[C@H]1CCCCO[C@H](CN(C)S(=O)(=O)c2ccc(Cl)cc2)[C@@H](C)CN([C@@H](C)CO)C(=O)c2cc(NC(=O)Cc3ccccc3)ccc2O1`, the cytotoxicity call is “active”.

With `COc1ccc(CNC(=O)N(C)C[C@H]2OCc3ccccc3-c3c(n(C)c4ccccc34)C(=O)N([C@H](C)CO)C[C@@H]2C)cc1`, the cytotoxicity call is “inactive”.

For the molecule `CC(C)NC(=O)Nc1ccc2c(c1)C(=O)N([C@H](C)CO)C[C@H](C)[C@H](CN(C)S(=O)(=O)c1cccs1)O2`, the cytotoxicity call was “inactive”.

Turning to `CC(C)C(=O)[C@@H]1C(=O)O[C@@H](c2ccoc2)[C@]2(C)[C@H](O)[C@@H](O)[C@@]34O[C@]5(C)O[C@]3([C@H]12)[C@H](O)[C@@]1(O)[C@H](O)[C@]2(C)C[C@]1(O5)[C@@]4(C)[C@H]2CC(=O)O`, the cytotoxicity call is “active”.

On to `Cn1cc(S(=O)(=O)N2CCN(Cc3ccccc3)CC2)c(=O)n(C)c1=O`, for which the cytotoxicity call is “inactive”.

For `C[C@H](CO)N1C[C@H](C)[C@H](CN(C)S(=O)(=O)c2ccccc2)Oc2ncc(C#Cc3ccccc3)cc2C1=O`, the cytotoxicity call was “inactive”.
